Drawing on publication PMC7862700, “An all-to-all approach to the identification of sequence-specific readers for epigenetic DNA modifications on cytosine”, this text covers binding signal for 40 sequences.

One assay has as its target T1, ETS2 (Homo sapiens, UniProt P15036 1-469).
T1 sequence: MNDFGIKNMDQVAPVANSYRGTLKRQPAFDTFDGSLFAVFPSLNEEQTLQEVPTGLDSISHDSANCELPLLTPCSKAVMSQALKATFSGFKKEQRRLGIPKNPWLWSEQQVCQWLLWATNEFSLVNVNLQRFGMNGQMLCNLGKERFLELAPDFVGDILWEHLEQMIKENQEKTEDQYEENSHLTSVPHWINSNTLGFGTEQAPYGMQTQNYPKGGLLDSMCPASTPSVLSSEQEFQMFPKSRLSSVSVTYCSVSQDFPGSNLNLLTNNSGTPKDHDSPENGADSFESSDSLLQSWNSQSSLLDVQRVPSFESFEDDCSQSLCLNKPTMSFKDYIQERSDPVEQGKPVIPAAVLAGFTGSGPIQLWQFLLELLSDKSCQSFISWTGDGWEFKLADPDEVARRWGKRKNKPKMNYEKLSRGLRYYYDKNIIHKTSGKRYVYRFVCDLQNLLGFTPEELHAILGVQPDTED
Put plainly: DAPPL (digital affinity profiling via proximity ligation, sequencing); 10 mM Tris-HCl pH 7.5, 50 mM NaCl, 1 mM DTT, 4% glycerol, room temperature, 30 min; GST-TFs on glutathione beads, 16-mer random dsDNA library, 0.1% formaldehyde crosslink after washing; high values mean tight binding. The conditions noted are these: protein: recombinant; tags: N-terminal GST; dsDNA, one strand shown. Put shortly: (§1)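 Each value of binding signal is a hexamer's read frequency for a factor divided by the same hexamer's frequency in the tag-only sample. Barcoded, bead-captured GST fusions of human transcription factors made in yeast were pooled with that sample and incubated with 200 nmole of a random double-stranded 16-mer DNA library in Tris/NaCl/DTT/glycerol buffer at room temperature for 30 min. Washing, 0.1% formaldehyde crosslinking, proximity ligation, PCR and Illumina NextSeq500 sequencing followed.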
As to ATGCAC, the binding signal is 1.29 fold enrichment (6-mer frequency, TF over GST control).
Regarding CGTTAC, the binding signal was 1.23 fold enrichment (6-mer frequency, TF over GST control).
As for CGATAT, the binding signal is 1.12 fold enrichment (6-mer frequency, TF over GST control).
In the case of ACCTCG, the binding signal is 1.11 fold enrichment (6-mer frequency, TF over GST control).
CCTCAA: the binding signal is 1.39 fold enrichment (6-mer frequency, TF over GST control).
On the same count and under the same terms, as for CTATAA, the figure is 1.28 fold enrichment (6-mer frequency, TF over GST control).
The same measure, in the same setting: for AACTTC the value was 2.63 fold enrichment (6-mer frequency, TF over GST control); for TAGTGT, 1.11 fold enrichment (6-mer frequency, TF over GST control).
Turning to AAAAAC, the binding signal is 1.29 fold enrichment (6-mer frequency, TF over GST control).
Still for that read-out and setting: as for CTGATG, the figure is 1.68 fold enrichment (6-mer frequency, TF over GST control).
Consider GGAAAT, for which the binding signal is 2.75 fold enrichment (6-mer frequency, TF over GST control).
Regarding TCCGTT, the binding signal is 1.54 fold enrichment (6-mer frequency, TF over GST control).
Turning to TTTACC, the binding signal is 1.28 fold enrichment (6-mer frequency, TF over GST control).
As to TACAAC, the binding signal is 1.12 fold enrichment (6-mer frequency, TF over GST control).
With CTAACG, the binding signal is 1.15 fold enrichment (6-mer frequency, TF over GST control).
Take AGCGAC: the binding signal is 1.15 fold enrichment (6-mer frequency, TF over GST control).
For AAACTG, the binding signal was 1.08 fold enrichment (6-mer frequency, TF over GST control).
As for TCCGTC, the binding signal is 1.3 fold enrichment (6-mer frequency, TF over GST control).
The same measure, in the same setting: as for ATGGGC, the figure is 1.28 fold enrichment (6-mer frequency, TF over GST control); as for TGTTTA, 1.13 fold enrichment (6-mer frequency, TF over GST control).

In the next assay the target is T2, SPDEF (Homo sapiens, UniProt O95238 1-335).
T2 sequence: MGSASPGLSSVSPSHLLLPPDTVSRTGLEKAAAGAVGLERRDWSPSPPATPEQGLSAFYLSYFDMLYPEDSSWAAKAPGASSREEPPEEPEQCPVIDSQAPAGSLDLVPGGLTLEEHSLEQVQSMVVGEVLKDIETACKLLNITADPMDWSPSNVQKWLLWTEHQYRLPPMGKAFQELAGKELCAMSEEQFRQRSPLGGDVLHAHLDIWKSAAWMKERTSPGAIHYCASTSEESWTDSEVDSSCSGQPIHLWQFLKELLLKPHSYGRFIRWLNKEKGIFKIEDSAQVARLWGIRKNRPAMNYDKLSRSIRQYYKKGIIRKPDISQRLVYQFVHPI
The assay is described as above. To be noted: protein: recombinant; tags: N-terminal GST; dsDNA, one strand shown. In outline:
as §1
On to AATATT, for which the binding signal is 1.25 fold enrichment (6-mer frequency, TF over GST control).
Same read-out and setting: as for AAACGG, the figure is 1.25 fold enrichment (6-mer frequency, TF over GST control); as for GTCACA, 1.08 fold enrichment (6-mer frequency, TF over GST control); as for GGAAAA, 1.12 fold enrichment (6-mer frequency, TF over GST control).
Turning to CCTAAC, the binding signal was 1.41 fold enrichment (6-mer frequency, TF over GST control).
Still for that read-out and setting: for GATATC the value was 1.92 fold enrichment (6-mer frequency, TF over GST control).
With CTGCCG, the binding signal is 1.26 fold enrichment (6-mer frequency, TF over GST control).
Take ACCGCT: the binding signal was 1.06 fold enrichment (6-mer frequency, TF over GST control).
GATGTC: the binding signal is 1.53 fold enrichment (6-mer frequency, TF over GST control).
On the same count and under the same terms, for ATGGAA the value was 1.2 fold enrichment (6-mer frequency, TF over GST control); for CTGGCA, 1.13 fold enrichment (6-mer frequency, TF over GST control); for CACCCC, 1.24 fold enrichment (6-mer frequency, TF over GST control).
CGACCC: the binding signal is 1.44 fold enrichment (6-mer frequency, TF over GST control).
As to TGCACC, the binding signal is 1.2 fold enrichment (6-mer frequency, TF over GST control).
On to ATATGG, for which the binding signal is 1.3 fold enrichment (6-mer frequency, TF over GST control).
CCCCGA: the binding signal was 1.05 fold enrichment (6-mer frequency, TF over GST control).
With ATAGCA, the binding signal was 1.12 fold enrichment (6-mer frequency, TF over GST control).
On to GCACAA, for which the binding signal is 1.05 fold enrichment (6-mer frequency, TF over GST control).
CCATCC: the binding signal is 1.56 fold enrichment (6-mer frequency, TF over GST control).
On to CCTGCG, for which the binding signal was 1.23 fold enrichment (6-mer frequency, TF over GST control).
The same measure, in the same setting: for ATGCAC the value was 1.5 fold enrichment (6-mer frequency, TF over GST control); for CGTTAC, 1.1 fold enrichment (6-mer frequency, TF over GST control).
CGATAT: the binding signal is 1.06 fold enrichment (6-mer frequency, TF over GST control).
For ACCTCG, the binding signal was 1.06 fold enrichment (6-mer frequency, TF over GST control).
With CCTCAA, the binding signal was 1.38 fold enrichment (6-mer frequency, TF over GST control).
For CTATAA, the binding signal is 1.34 fold enrichment (6-mer frequency, TF over GST control).
Same read-out and setting: as for AACTTC, the figure is 2.21 fold enrichment (6-mer frequency, TF over GST control); as for TAGTGT, 1.18 fold enrichment (6-mer frequency, TF over GST control); as for AAAAAC, 1.23 fold enrichment (6-mer frequency, TF over GST control).
Regarding CTGATG, the binding signal was 1.5 fold enrichment (6-mer frequency, TF over GST control).
Same read-out and setting: as for GGAAAT, the figure is 2.56 fold enrichment (6-mer frequency, TF over GST control).
TCCGTT: the binding signal was 1.74 fold enrichment (6-mer frequency, TF over GST control).
The same measure, in the same setting: as for TTTACC, the figure is 1.26 fold enrichment (6-mer frequency, TF over GST control); as for TACAAC, 1.17 fold enrichment (6-mer frequency, TF over GST control); as for CTAACG, 1.16 fold enrichment (6-mer frequency, TF over GST control).
Same read-out and setting: for AGCGAC the value was 1.01 fold enrichment (6-mer frequency, TF over GST control); for AAACTG, 1.02 fold enrichment (6-mer frequency, TF over GST control).
Take TCCGTC: the binding signal was 1.6 fold enrichment (6-mer frequency, TF over GST control).
As for ATGGGC, the binding signal was 1.24 fold enrichment (6-mer frequency, TF over GST control).
Same read-out and setting: for TGTTTA the value was 1.17 fold enrichment (6-mer frequency, TF over GST control).

A further assay has as its target T3, ETV7 (Homo sapiens, UniProt Q9Y603 1-341).
T3 sequence: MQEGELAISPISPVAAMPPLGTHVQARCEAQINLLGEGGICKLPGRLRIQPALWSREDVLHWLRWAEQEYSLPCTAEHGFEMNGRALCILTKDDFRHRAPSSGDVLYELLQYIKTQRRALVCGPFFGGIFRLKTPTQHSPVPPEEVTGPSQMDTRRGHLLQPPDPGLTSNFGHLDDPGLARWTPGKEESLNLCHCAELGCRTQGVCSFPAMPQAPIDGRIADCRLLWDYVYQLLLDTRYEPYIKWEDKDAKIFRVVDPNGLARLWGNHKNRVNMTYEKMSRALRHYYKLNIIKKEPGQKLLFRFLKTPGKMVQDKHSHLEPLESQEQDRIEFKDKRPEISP
The assay is described as above. The conditions noted are these: protein: recombinant; tags: N-terminal GST; dsDNA, one strand shown. In outline: as §1
Take AATATT: the binding signal is 1.43 fold enrichment (6-mer frequency, TF over GST control).
Turning to AAACGG, the binding signal is 1.16 fold enrichment (6-mer frequency, TF over GST control).
As for GTCACA, the binding signal was 1.09 fold enrichment (6-mer frequency, TF over GST control).
Same read-out and setting: as for GGAAAA, the figure is 1.26 fold enrichment (6-mer frequency, TF over GST control); as for CCTAAC, 1.25 fold enrichment (6-mer frequency, TF over GST control).
Take GATATC: the binding signal was 1.34 fold enrichment (6-mer frequency, TF over GST control).
CTGCCG: the binding signal was 1.39 fold enrichment (6-mer frequency, TF over GST control).
As for ACCGCT, the binding signal was 1.13 fold enrichment (6-mer frequency, TF over GST control).
With GATGTC, the binding signal is 1.27 fold enrichment (6-mer frequency, TF over GST control).
Consider ATGGAA, for which the binding signal was 1.35 fold enrichment (6-mer frequency, TF over GST control).
On the same count and under the same terms, as for CTGGCA, the figure is 1.4 fold enrichment (6-mer frequency, TF over GST control); as for CACCCC, 1.11 fold enrichment (6-mer frequency, TF over GST control).
As for CGACCC, the binding signal was 1.28 fold enrichment (6-mer frequency, TF over GST control).
Same read-out and setting: as for TGCACC, the figure is 1.02 fold enrichment (6-mer frequency, TF over GST control); as for ATATGG, 1.34 fold enrichment (6-mer frequency, TF over GST control).
Same read-out and setting: for CCCCGA the value was 1.06 fold enrichment (6-mer frequency, TF over GST control); for ATAGCA, 1.06 fold enrichment (6-mer frequency, TF over GST control); for GCACAA, 1.09 fold enrichment (6-mer frequency, TF over GST control).
Consider CCATCC, for which the binding signal is 1.24 fold enrichment (6-mer frequency, TF over GST control).
As for CCTGCG, the binding signal was 1.38 fold enrichment (6-mer frequency, TF over GST control).
In the case of ATGCAC, the binding signal is 1.3 fold enrichment (6-mer frequency, TF over GST control).
Still for that read-out and setting: for CGTTAC the value was 1.11 fold enrichment (6-mer frequency, TF over GST control).
In the case of CGATAT, the binding signal is 1.11 fold enrichment (6-mer frequency, TF over GST control).
As for ACCTCG, the binding signal is 1.21 fold enrichment (6-mer frequency, TF over GST control).
The same measure, in the same setting: for CCTCAA the value was 1.27 fold enrichment (6-mer frequency, TF over GST control).
On to CTATAA, for which the binding signal is 1.22 fold enrichment (6-mer frequency, TF over GST control).
Consider AACTTC, for which the binding signal was 2.3 fold enrichment (6-mer frequency, TF over GST control).
Take TAGTGT: the binding signal was 1.2 fold enrichment (6-mer frequency, TF over GST control).
As for AAAAAC, the binding signal is 1.29 fold enrichment (6-mer frequency, TF over GST control).
Regarding CTGATG, the binding signal is 1.64 fold enrichment (6-mer frequency, TF over GST control).
In the case of GGAAAT, the binding signal is 2.56 fold enrichment (6-mer frequency, TF over GST control).
For the sequence TCCGTT, the binding signal was 1.41 fold enrichment (6-mer frequency, TF over GST control).
As for TTTACC, the binding signal was 1.45 fold enrichment (6-mer frequency, TF over GST control).
As for TACAAC, the binding signal is 1.09 fold enrichment (6-mer frequency, TF over GST control).
Same read-out and setting: for CTAACG the value was 1.26 fold enrichment (6-mer frequency, TF over GST control).
In the case of AGCGAC, the binding signal is 1.22 fold enrichment (6-mer frequency, TF over GST control).
In the case of AAACTG, the binding signal is 1.13 fold enrichment (6-mer frequency, TF over GST control).
On to TCCGTC, for which the binding signal was 1.14 fold enrichment (6-mer frequency, TF over GST control).
In the case of ATGGGC, the binding signal was 1.22 fold enrichment (6-mer frequency, TF over GST control).
As to TGTTTA, the binding signal was 1.3 fold enrichment (6-mer frequency, TF over GST control).
